From PubChem BioAssay (Tox21)
Records with an inconclusive call do not appear. A number with no mark means an inactive call. The source made the active and inactive calls. The call rests on the fitted dose curve; in most records, active means well fitted curve in the direction sought with a large enough effect in the repeat runs; inconclusive means weak or mixed curves; inactive means no such curve, though single readings can be large; an effect the other way counts as inactive or inconclusive.

target: Aryl hydrocarbon receptor (Homo sapiens) (UniProt P35869); experiment: qHTS assay to identify small molecule that activate the aryl hydrocarbon receptor (AhR) signaling pathway (AID 743085); settings: HepG2 AhR-luc (HG2L7.5c1), luciferase, 24 h; series mostly up to 70.3 µM; activation: at the top concentration;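 further: HG2L7.5c1 human HepG2 liver cells with stably integrated DRE-driven firefly reporter; nearly all actives have a fitted effect of over 15% in size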
Outline: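 Luminescence read-out: ONE-Glo reagent, 30 min at room temperature, in HG2L7.5c1 HepG2 reporter cells treated 24 h at 37C. Viability was measured beforehand by CellTiter-Fluor fluorescence after 30 min at 37C.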
On the % scale 0 is the no-effect control and ±100 the full control effect.

Aryl hydrocarbon receptor (Homo sapiens), sequence (P35869 whole entry, looked up): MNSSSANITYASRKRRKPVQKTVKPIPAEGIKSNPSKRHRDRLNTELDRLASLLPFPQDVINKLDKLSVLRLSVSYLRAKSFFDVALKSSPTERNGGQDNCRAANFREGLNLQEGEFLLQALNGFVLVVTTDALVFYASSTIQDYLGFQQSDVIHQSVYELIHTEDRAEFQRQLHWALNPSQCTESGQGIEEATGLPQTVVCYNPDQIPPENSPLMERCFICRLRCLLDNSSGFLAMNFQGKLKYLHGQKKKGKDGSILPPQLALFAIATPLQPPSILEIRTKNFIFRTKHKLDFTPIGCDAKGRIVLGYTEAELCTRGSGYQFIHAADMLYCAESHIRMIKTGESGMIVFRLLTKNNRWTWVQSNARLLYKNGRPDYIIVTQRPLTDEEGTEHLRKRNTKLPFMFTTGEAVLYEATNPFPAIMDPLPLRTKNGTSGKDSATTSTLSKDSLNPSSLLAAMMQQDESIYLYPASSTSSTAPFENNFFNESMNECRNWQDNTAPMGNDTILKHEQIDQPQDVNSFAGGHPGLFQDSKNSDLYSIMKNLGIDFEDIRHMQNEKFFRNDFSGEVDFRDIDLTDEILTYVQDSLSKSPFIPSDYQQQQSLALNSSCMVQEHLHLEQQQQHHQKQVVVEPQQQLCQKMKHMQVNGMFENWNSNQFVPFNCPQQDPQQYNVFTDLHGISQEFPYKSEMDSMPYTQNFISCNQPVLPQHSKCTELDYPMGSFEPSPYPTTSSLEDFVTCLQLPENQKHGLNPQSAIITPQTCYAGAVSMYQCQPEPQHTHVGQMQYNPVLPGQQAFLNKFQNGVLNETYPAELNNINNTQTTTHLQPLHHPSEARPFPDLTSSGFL

Structure (SMILES) | activation | Potency
COCc1c(C(C)C)nc(C(C)C)c(/C=C/[C@@H](O)C[C@@H](O)CC(=O)O)c1-c1ccc(F)cc1 | 3.38% | –
CCC(C)=O | -1.67% | –
CC1(C)C(=O)N(Br)C(=O)N1Cl | 0.167% | –
CC1CC(O)CC(C)(C)C1 (stereo not drawn) | – | inactive
CCCCCCCCSCCO | -0.875% | –

system: not listed separately; experiment: qHTS assay to identify small molecule that activate the aryl hydrocarbon receptor (AhR) signaling pathway - cell viability counter screen (AID 743086); settings: HepG2-AhR-luc viability, CellTiter-Fluor, 24 h; series mostly up to 70.3 µM; viability change, negative = cytotoxic: at the top concentration; further: nearly all actives have a fitted effect of over 45% in size; further: potency means the concentration at half of the fitted maximal effect;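 on viability change, negative = cytotoxic: HepG2 liver cells carrying the AhR DRE luciferase reporter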
Outline: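 HepG2-AhR-luc (HG2L7.5c1) cells, 4000/well, were preincubated 5 h at 37C, exposed to compound in qHTS format for 24 hr at 37C, then given CellTiter-Fluor for 30 min; viability was read as fluorescence in the reporter wells.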

Structure (SMILES) | viability change, negative = cytotoxic | Potency
NCC1CCCC(CN)C1 (stereo not drawn) | 7.95% | –
O=C(C(=O)c1ccccc1)c1ccccc1 | 7.37% | –
C[N+](C)(C)CCOC(N)=O | 14.4% | –
c1cnc2c(n1)CCCC2 | 3.57% | –
Nc1nccs1 | – | inactive
CCCCCCOC(=O)CCCCCCCC(=O)OCCCCCC | 2.63% | –
COCCOC | -2.38% | –
C/C=C(\C)C(=O)OCCC(C)CCC=C(C)C (stereo not drawn) | -3.09% | –
CC(C)CCCCCOC(=O)CCCCC(=O)OCCCCCC(C)C | -6.97% | –
CO[C@H]1O[C@H](CO)[C@@H](O)[C@H](O)[C@H]1O | -0.742% | –
CN1CCN(CCCN2c3ccccc3Sc3ccc(S(=O)(=O)N(C)C)cc32)CC1 | -5.47% [at 32.5 µM] | –
O=C(CCCCCCCCC#CI)Oc1ccccc1 | 7.35% | –
CCCCN(CCCC)CCCOC(=O)c1ccc(N)cc1 | 0.91% [at 32.5 µM] | –
CC1=CC(=O)CC(C)(C)C1(O)/C=C/C(C)=C\C(=O)O (stereo not drawn) | -11.7% | –
CCCC(=O)O[C@]1(C(=O)COC(=O)CC)CC[C@H]2[C@@H]3CCC4=CC(=O)CC[C@]4(C)[C@H]3[C@@H](O)C[C@@]21C | -1.93% | –
Cc1ccccc1N1C(=O)c2cc(S(N)(=O)=O)c(Cl)cc2NC1C (stereo not drawn) | – | inactive
Cc1ccc(Nc2nccc(N(C)c3ccc4c(C)n(C)nc4c3)n2)cc1S(N)(=O)=O | – | 23.7 µM (active)
Cc1ccc(/C=N/n2c(-c3ccccc3)csc2=S)cc1 | 13.1% | –
